The other results are listed elsewhere or left out. The source made the active and inactive calls.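 Rule for the calls, unless noted: active = mean inhibition over 43.08%, the solvent-only control mean plus 3 SD; inactive = the rest.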
Legend:
[1] = molecular target: Nuclear receptor coactivator 3 (Homo sapiens) (UniProt Q9Y6Q9); experiment: SRC3 coactivator transcriptional activity inhibitors, confirmation, cell-based, luminescence, quadruplicate (AID 588792); details: HEK293 GAL4-SRC3 luciferase reporter, at 3.6 µM, active compounds read high;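 note: 0% = DMSO treated cells and 100% = gossypol at 36 µM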
Nuclear receptor coactivator 3 (Homo sapiens), sequence (Q9Y6Q9 whole entry, looked up, the tested form may be a part): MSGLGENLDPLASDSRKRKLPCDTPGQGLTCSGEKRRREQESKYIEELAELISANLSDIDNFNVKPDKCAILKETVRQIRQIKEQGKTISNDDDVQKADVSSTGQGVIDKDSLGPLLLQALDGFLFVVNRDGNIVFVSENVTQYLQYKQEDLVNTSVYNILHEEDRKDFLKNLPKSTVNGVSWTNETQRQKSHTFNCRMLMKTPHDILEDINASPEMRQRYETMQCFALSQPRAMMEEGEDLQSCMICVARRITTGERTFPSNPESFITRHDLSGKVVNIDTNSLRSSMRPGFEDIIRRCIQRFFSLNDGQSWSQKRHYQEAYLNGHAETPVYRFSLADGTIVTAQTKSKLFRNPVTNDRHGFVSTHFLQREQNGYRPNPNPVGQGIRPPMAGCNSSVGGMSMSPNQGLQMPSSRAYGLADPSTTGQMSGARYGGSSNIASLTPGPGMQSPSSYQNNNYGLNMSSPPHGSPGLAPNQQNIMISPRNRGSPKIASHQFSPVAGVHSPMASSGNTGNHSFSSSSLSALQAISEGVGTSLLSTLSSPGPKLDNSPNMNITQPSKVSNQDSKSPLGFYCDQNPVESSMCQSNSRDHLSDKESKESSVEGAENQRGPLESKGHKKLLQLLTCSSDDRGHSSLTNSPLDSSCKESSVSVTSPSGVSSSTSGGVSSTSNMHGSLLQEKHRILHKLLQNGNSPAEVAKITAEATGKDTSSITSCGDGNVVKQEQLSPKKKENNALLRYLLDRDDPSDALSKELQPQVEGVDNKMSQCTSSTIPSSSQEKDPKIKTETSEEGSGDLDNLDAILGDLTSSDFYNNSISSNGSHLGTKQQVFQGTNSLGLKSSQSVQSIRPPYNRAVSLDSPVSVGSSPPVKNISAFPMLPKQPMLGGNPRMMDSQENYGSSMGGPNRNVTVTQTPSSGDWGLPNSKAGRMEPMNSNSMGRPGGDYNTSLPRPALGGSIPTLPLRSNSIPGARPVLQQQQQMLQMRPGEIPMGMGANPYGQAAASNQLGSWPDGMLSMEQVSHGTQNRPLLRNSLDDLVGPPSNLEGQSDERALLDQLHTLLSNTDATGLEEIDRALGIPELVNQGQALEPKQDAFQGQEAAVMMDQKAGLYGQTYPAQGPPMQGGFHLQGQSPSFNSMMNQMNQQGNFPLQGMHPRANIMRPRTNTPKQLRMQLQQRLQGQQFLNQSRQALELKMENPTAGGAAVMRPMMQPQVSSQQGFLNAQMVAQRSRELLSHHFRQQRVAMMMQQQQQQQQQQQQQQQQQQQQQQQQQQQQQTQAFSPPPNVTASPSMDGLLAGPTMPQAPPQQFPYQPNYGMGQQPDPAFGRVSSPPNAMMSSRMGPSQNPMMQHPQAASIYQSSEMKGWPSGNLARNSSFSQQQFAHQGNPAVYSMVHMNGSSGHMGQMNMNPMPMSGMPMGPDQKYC

[2] = tested on: transactivating tegument protein VP16 (Human herpesvirus 1), Gal4-VP16 luciferase reporter; experiment: VP16 transactivation inhibitors, counter-screen for SRC3 inhibitor project, cell-based, luminescence, high throughput (AID 588794; in the data active = inhibition above about 30%); details: mammalian cells, VP16-driven luciferase reporter luminescence; at 3.6 µM; active compounds read high
[3] = molecular target: Nuclear receptor coactivator 1 (Homo sapiens) (UniProt Q15788); experiment: SRC1 coactivator transcriptional activity inhibitors, confirmation, cell-based, luminescence, quadruplicate (AID 588820;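 active = mean inhibition above 46.68%, the untreated control wells mean plus 3 SD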;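 note: 0% = DMSO wells and 100% = gossypol 36 µM treated wells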); details: HEK293 GAL4-SRC1 luciferase reporter, at 3.6 µM, active compounds read high
Nuclear receptor coactivator 1 (Homo sapiens), sequence (Q15788 whole entry, looked up, the tested form may be a part): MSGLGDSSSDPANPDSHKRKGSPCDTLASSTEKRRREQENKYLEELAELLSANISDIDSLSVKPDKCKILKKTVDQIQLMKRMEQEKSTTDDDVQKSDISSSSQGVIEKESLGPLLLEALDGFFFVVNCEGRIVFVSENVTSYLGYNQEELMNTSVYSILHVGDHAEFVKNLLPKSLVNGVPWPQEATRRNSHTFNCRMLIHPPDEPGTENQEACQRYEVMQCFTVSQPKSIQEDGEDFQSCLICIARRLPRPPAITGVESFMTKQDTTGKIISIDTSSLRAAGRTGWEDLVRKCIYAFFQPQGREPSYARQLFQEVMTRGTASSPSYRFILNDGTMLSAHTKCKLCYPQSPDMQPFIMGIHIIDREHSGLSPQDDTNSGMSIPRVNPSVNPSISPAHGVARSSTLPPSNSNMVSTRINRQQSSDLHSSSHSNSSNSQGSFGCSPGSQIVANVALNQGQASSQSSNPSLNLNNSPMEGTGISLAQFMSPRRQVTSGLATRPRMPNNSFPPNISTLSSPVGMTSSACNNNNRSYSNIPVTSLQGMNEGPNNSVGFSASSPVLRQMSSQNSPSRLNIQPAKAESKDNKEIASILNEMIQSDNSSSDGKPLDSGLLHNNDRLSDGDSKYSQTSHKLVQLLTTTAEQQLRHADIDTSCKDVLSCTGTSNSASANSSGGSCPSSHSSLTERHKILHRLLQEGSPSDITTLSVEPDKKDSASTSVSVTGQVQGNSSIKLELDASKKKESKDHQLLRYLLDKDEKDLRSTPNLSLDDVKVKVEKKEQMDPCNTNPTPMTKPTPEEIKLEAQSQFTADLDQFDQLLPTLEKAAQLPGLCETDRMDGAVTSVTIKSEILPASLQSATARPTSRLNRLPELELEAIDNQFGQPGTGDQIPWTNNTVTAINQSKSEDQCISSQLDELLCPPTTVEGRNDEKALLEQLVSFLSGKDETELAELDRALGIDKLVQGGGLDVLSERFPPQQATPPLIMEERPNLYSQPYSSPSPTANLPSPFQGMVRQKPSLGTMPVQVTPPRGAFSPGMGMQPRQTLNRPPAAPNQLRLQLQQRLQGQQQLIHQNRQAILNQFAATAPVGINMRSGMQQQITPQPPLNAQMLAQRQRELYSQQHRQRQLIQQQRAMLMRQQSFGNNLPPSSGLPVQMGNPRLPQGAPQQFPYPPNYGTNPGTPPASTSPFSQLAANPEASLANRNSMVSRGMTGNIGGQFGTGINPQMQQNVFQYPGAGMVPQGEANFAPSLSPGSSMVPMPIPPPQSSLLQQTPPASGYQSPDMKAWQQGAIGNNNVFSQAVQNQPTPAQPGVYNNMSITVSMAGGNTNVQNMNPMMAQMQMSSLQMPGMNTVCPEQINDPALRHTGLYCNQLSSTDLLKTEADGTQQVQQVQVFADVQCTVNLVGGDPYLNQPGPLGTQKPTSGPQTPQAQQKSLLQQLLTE

[4] = VP16 transactivation inhibitors, counter-screen for SRC1 inhibitor project, cell-based, luminescence, high throughput (AID 588824; in the data active = inhibition above about 25%); details: cell-based VP16 transactivation luciferase luminescence; at 3.6 µM; active compounds read high
[5] = molecular target: Photoreceptor-specific nuclear receptor (Homo sapiens) (UniProt Q9Y5X4); experiment: NR2E3 agonist confirmation in cells, cell-based, luminescence, CHO-S two-hybrid (AID 624378;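 active = average inhibition above a cutoff equal to the mean inhibition of all tested compounds plus one SD, cut at about 70% in these data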;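 note: 0% = DMSO in NR2E3 cells and 100% = DMSO in cells lacking NR2E3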); details: CHO-S mammalian two-hybrid NR2E3-NCOR, luciferase luminescence; at 3.98 µM; active compounds read high
Photoreceptor-specific nuclear receptor (Homo sapiens), sequence (Q9Y5X4 whole entry, looked up, the tested form may be a part): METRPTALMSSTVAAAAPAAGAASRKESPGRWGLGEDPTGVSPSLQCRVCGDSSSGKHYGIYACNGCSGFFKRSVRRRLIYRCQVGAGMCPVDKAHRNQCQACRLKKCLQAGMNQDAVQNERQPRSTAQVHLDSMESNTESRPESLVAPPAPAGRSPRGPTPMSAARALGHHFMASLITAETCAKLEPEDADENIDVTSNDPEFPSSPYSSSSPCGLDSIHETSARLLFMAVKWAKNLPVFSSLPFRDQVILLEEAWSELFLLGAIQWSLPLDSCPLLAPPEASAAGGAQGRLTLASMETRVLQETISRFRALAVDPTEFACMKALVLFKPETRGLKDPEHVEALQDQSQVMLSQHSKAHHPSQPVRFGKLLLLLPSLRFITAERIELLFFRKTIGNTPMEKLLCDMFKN

[6] = GAL4-VP16 reporter modulators, confirmation, counter-screen for NR2E3 agonist project, cell-based, luminescence, CHO-S, high throughput (AID 624379;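 active = mean inhibition above a cutoff equal to the average over all tested compounds plus one standard deviation, cut at about 70% in these data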;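 note: 0% = DMSO with VP16-transfected cells and 100% = DMSO with cells lacking VP16; higher means less reporter light so more repression of VP16 activity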); details: CHO-S GAL4-VP16 luciferase reporter, at 3.98 µM, active compounds read high
[7] = tested on: transactivating tegument protein VP16 (Human herpesvirus 1); experiment: VP16 transactivation reporter inhibitors, counter-screen for SRC2 inhibitor project, cell-based, luminescence, single concentration (AID 652007; in the data active = inhibition above about 36%); details: cell-based VP16 transactivation luciferase reporter, at 8.9 µM, active compounds read high
[8] = molecular target: Nuclear receptor coactivator 2 (Homo sapiens) (UniProt Q15596); experiment: SRC2 coactivator transcriptional activity inhibitors, confirmation, cell-based, luminescence, HEK293, triplicate (AID 652008;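 active = mean inhibition above 46.5%, the solvent-only control mean plus 3 SD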;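 note: 0% = DMSO-treated cells and 100% = Gossypol at 36 µM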); details: HEK293 GAL4-SRC2 luciferase reporter, at 8.9 µM, active compounds read high
[9] = Gal4-VP16 luciferase reporter inhibitors, counter-screen for COUP-TFII antagonist project, cell-based, luminescence, HEK293 (AID 687007; in the data active = inhibition above about 13%); details: at 8.5 µM, active compounds read high
[10] = molecular target: COUP transcription factor 2 (Homo sapiens) (UniProt P24468); experiment: NR2F2 transcriptional activity inhibitors, confirmation, cell-based, luciferase reporter, HEK293, triplicate (AID 687008;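 active = mean inhibition over three repeats above a set limit taken from the earlier primary screen, cut at about 38% in these data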;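 note: 100% = cells given the luciferase reporter alone without the COUP-TF2 vector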); details: HEK293 NGFI-A luciferase reporter, luminescence; at 8.5 µM; active compounds read high
COUP transcription factor 2 (Homo sapiens), sequence (P24468 whole entry, looked up): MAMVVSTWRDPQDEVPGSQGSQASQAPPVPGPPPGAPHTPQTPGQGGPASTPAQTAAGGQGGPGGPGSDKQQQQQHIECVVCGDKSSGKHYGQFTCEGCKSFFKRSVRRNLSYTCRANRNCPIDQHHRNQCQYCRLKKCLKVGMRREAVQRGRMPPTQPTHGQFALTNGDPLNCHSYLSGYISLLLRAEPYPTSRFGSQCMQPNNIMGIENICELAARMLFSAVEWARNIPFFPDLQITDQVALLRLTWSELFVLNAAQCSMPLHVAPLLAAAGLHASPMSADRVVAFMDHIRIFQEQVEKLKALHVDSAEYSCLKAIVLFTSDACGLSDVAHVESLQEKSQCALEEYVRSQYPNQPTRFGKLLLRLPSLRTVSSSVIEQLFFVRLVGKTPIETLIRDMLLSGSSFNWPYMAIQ

[11] = StAR promoter reporter inhibitors, counter-screen for LRH-1 inverse agonist project, cell-based, luminescence, high throughput (AID 651611; in the data active = inhibition above about 28%); details: StAR promoter luciferase reporter counterscreen, at 3.6 µM, active compounds read high
[12] = molecular target: Nuclear receptor subfamily 5 group A member 2 (Homo sapiens) (UniProt O00482); experiment: LRH-1 (NR5A2) inverse agonists, retest, confirmation, cell-based, luminescence (AID 651613; in the data active = inhibition above about 42%;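 note: HEK293T cells co-transfected with LRH-1 and StAR promoter luciferase reporter; 0% = vehicle wells and 100% = parental cells lacking receptor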); details: cell-based LRH-1 luciferase reporter, inverse agonism; at 3.6 µM; active compounds read high
Nuclear receptor subfamily 5 group A member 2 (Homo sapiens), sequence (O00482 whole entry, looked up): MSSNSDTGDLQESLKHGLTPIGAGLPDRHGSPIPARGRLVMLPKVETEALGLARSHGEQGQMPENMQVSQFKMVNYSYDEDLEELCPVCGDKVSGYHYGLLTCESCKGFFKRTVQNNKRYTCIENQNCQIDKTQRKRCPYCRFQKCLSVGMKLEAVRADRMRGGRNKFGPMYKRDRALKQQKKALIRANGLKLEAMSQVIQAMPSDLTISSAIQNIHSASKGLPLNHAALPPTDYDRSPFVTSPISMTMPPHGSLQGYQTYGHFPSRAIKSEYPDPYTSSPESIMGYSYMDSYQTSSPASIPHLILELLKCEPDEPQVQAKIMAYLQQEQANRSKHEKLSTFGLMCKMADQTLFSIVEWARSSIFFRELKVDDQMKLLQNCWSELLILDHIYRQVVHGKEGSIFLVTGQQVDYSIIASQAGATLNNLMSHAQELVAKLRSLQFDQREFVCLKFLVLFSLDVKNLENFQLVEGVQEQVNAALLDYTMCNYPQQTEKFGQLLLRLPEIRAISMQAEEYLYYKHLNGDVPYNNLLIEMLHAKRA

[13] = molecular target: Steroidogenic factor 1 (Homo sapiens) (UniProt Q13285); experiment: SF1 (NR5A1) inverse agonists, counter-screen for LRH-1 inverse agonist project, cell-based, luminescence, high throughput (AID 651614; in the data active = inhibition above about 44%;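 note: cells cotransfected with StAR promoter reporter and SF1 expression vector; 0% = vehicle on cells with receptor and 100% = vehicle on cells lacking receptor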); details: cell-based SF1 luciferase reporter, at 3.6 µM, active compounds read high
Steroidogenic factor 1 (Homo sapiens), sequence (Q13285 whole entry, looked up, the tested form may be a part): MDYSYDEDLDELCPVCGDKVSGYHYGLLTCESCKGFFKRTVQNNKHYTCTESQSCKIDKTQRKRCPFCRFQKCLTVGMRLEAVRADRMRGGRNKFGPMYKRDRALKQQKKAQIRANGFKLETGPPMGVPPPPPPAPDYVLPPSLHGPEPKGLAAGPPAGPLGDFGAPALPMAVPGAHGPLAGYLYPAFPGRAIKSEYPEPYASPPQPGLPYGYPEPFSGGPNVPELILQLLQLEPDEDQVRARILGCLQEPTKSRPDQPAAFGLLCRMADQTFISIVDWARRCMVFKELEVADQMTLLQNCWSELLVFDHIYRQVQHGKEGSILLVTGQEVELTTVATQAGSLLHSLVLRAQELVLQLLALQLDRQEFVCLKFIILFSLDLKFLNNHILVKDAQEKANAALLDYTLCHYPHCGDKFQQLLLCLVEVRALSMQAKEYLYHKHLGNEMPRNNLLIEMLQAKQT

[14] = VP16 transactivation reporter inhibitors, counter-screen for LRH-1 inverse agonist project, cell-based, luminescence, high throughput (AID 651615; in the data active = inhibition above about 33%); details: Gal4-VP16 luciferase reporter cells, at 3.6 µM, active compounds read high
[15] = molecular target: Galanin receptor type 2 (Homo sapiens) (UniProt O43603); experiment: GALR2 antagonists, retest of hits, confirmation, cell-based (AID 866; in the data active = inhibition above about 27%;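 note: cells stimulated with galanin at about its EC80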); details: GALR2-expressing cells, antagonist mode, at 4 µM, active compounds read high
Galanin receptor type 2 (Homo sapiens), sequence (O43603 whole entry, looked up): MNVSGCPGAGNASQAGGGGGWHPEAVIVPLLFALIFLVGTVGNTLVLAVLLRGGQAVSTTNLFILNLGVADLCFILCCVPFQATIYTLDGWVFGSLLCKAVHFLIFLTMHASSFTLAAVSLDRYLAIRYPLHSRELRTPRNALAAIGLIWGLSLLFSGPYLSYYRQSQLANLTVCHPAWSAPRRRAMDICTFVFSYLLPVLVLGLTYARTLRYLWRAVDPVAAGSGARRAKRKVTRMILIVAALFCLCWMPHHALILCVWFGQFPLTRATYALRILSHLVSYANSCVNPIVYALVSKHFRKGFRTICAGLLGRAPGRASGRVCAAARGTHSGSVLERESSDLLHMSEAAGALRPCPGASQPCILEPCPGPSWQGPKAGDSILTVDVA

[16] = inhibitors of NFAT-driven beta-lactamase reporter, confirmation, counter-screen for GALR2 antagonist project, CHO NFAT-bla cells, FRET readout (AID 867;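 active = inhibition above the mean inhibition across tested compounds plus 3 SD, cut at about 27% in these data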;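 note: 0% = 500 nM thapsigargin stimulated wells and 100% = unstimulated BSA only wells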); details: thapsigargin-stimulated, at 4.2 µM, active compounds read high
[17] = molecular target: Receptor-interacting serine/threonine-protein kinase 2 (Homo sapiens) (UniProt O43353); experiment: NOD2-RIPK2 binding disruptors, retest, confirmation, fluorescence, CHO cells, BLA complementation, triplicate (AID 624370;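 active = mean inhibition across replicates above a set limit taken from the earlier primary screen, cut at about 21% in these data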;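 note: 0% = DMSO-only wells and the high end = clavulanate BLA-blocked wells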); details: CCF4 FRET, at 4.98 µM, active compounds read high
[18] = beta-lactamase reporter inhibitors in CHO cells, confirmation, artefact control for NOD2-RIPK2 interaction inhibitor project, cell-based, CHO-K1 CMV-bla, CCF4 FRET, fluorescence (AID 624371;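 active = mean inhibition above the low-control mean inhibition plus three low-control SD, cut at about 11% in these data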;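 note: 0% = DMSO only wells and 100% = clavulanate high control wells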); details: CCF4 FRET ratio, counterscreen, at 4.98 µM, active compounds read high

Measured: inhibition

O=C(CSC1=NCCS1)Nc1ccnc2ccccc12
inactive: [1] 28.1% | [3] 27.5%
active: [2] 37.7% | [4] 37.9%

COc1ccc(-n2c(C)c(C(C)=O)c3cc(OC(C)=O)ccc32)cc1
active: [1] 77.5% | [2] 55% | [3] 65.2% | [4] 60.4%

CC(=O)c1c(C)oc2ccc(N(C(C)=O)S(=O)(=O)c3cccc4cccnc34)cc12
inactive: [1] 15.2% | [2] 21.9% | [3] 6.31% | [4] 18.4%

CN=C1S/C(=C\c2cc(C)n(-c3ccccc3F)c2C)C(=O)N1C
inactive: [1] -15.3% | [2] -38.2% | [3] -105% | [4] -68%

COc1cccc2c1C(=N)c1c(O)c3c(c(O)c1C2=O)CC(O)(C(C)=O)CC3OC1CC(N)C(O)C(C)O1 (stereo not given)
inactive: [1] 41.9% | [2] -33.3% | [3] 26.9% | [4] -29.4%

CCCNC(=O)c1nnsc1S(=O)(=O)c1ccc(Cl)cc1
active: [1] 55.7%
inactive: [2] 6.39% | [3] -64.8% | [4] 5.6%

c1ccc(-c2noc(-c3ccc4ccccc4c3)n2)nc1
active: [1] 43.7%
inactive: [2] 19.2% | [3] -79.6% | [4] 23.7%

Cn1c(/C=C/c2ccc(Cl)cc2)c([N+](=O)[O-])c(=O)n(C)c1=O
inactive: [1] 39.6% | [3] 36.3%
active: [2] 35.7% | [4] 28.6%

COc1cc2c(cc1OC)C(C)N(C(=O)c1cccc([N+](=O)[O-])c1)CC2 (stereo not given)
inactive: [1] 34% | [2] 23.4% | [3] 17.3% | [4] 22.3%

CC(C)n1cnc2c(NCc3ccccc3)cc(N[C@H](C)CO)cc21
inactive: [1] 16.4% | [3] 35.6% | [4] 8.74%
active: [2] 87.3%

O=C(Nc1scc(-c2ccc(Br)cc2)c1C(=O)O)c1ccccc1F
inactive: [1] 10.7% | [2] 15.8% | [3] -17.2% | [4] 10.7%

Cc1ccc(C)c(S(=O)(=O)N2CCN(c3ncnc4sccc34)CC2)c1
inactive: [7] 32.8%
active: [1] 63.1% | [2] 59.6% | [3] 57.9% | [4] 56.5% | [5] 93.9% | [6] 82.7% | [8] 53.3% | [9] 20.1% | [10] 49.9%

COc1cccc(Cn2c(NCc3cccnc3)nc3c2c(=O)n(C)c(=O)n3C)c1
active: [1] 50.8% | [2] 41.3% | [3] 58.1% | [4] 38% | [11] 59.4% | [12] 55.5% | [13] 50.3% | [14] 62.8%

CC(C)(C)OC(=O)NCC(=O)Oc1cc2oc(=O)cc(-c3ccccc3)c2cc1Cl
inactive: [1] 21.9% | [2] 15.7% | [3] 21.3% | [4] 15.3%

N=c1c2c(-c3ccccc3)c(-c3ccccc3)n(Cc3ccccc3)c2ncn1CCO
active: [2] 61% | [4] 57.8% | [11] 57.2% | [12] 71.5% | [13] 73.1% | [14] 77.4%
inactive: [1] 26.6% | [3] 39.8%

CCc1nc(N)nc(N)c1-c1ccc(N(C)Cc2ccccc2)c([N+](=O)[O-])c1
active: [1] 63.5% | [2] 54.7% | [3] 69.4% | [4] 60.4% | [11] 71.8% | [12] 69.6% | [13] 65.9% | [14] 64.1%

CCOc1cc(Br)cc(/C=N/NC(=O)c2cccnc2)c1O
inactive: [1] 33% | [3] 27.3%
active: [2] 44.3% | [4] 36.9%

Cc1ccsc1C(=O)OCC(=O)c1cc(C)n(CC2CCCO2)c1C (stereo not given)
inactive: [6] 50.3% | [12] 15.3%
active: [1] 73.4% | [2] 65.6% | [3] 49.5% | [4] 44.4% | [5] 70.8% | [11] 66.9% | [13] 61.6% | [14] 39.8% | [7] 59.5% | [8] 85% | [9] 78.4% | [10] 97.7%

CC[C@H]1CN2CCc3cc(OC)c(OC)cc3[C@@H]2C[C@@H]1C[C@H]1NCCc2cc(OC)c(OC)cc21
active: [15] 102% | [16] 92.8% | [1] 98.3% | [2] 97.2% | [3] 92.6% | [4] 96.4% | [17] 30.7% | [5] 97.8% | [6] 99.2% | [11] 94.6% | [12] 109% | [13] 97.7% | [14] 96.4%
inactive: [18] -0.09%

Cc1ccc2[nH]cc(/C=C/c3cc[n+](C)cc3)c2c1
active: [2] 52.6% | [4] 59.7% | [11] 42.2% | [12] 84% | [13] 75.5% | [14] 70.5%
inactive: [1] 40.1% | [3] 14.5%

CCOc1cc(/C=C(/C#N)c2ccc(Cl)cc2)cc(Cl)c1OCC(=O)O
active: [1] 51.4% | [2] 45.5% | [4] 36.9% | [6] 77.7% | [7] 77.6% | [8] 91%
inactive: [3] 29.6% | [5] 62.7%

Reference: PubChem BioAssay
